# Laboratory results reported in PubChem BioAssay (NCI).
# “And” between values parts separate entries of the source, which are not always exact repeats. Equal entries are not always repeated. The panel holds about 83,000 compounds, 20% with a hit somewhere; the sample as a whole holds those more often.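 How to read the values: 0–100, growth inhibition (40 = 60% inhibited); 0, no net growth; -100 to 0, cell death (-40 = 40% of starting cells died; -100 = all dead).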 Unmarked numbers belong to inactive results. The source made the active and inactive calls. Starred links: 1 amine or outer side, 2 acyl side, 3 side chain; linkers in the order of their positions; H or OH if unused. Positions of bridges follow the written chain, without caps; N, C: chain ends. Non-standard residues stand in square brackets, D forms with d. Residues, ends and D or L forms follow the SMILES beside them. Chains are numbered I, II in the order given. Actinocin(9to1) = Cc1c2oc3c(C)ccc(C(=O)[*:1])c3nc-2c(C(=O)[*:2])c(N)c1=O; aThr = C[C@H](O)[C@H](N)C(=O)O; NMeV = CN[C@H](C(=O)O)C(C)C; Sar = CNCC(=O)O
# Tested on: NCI/ADR-RES ovarian
# Test: NCI-60 one-dose screen, 48 h (100 = growth as untreated, 0 = no growth, -100 = all killed)
# Details: 0.0025 µM
# Protocol: Growth inhibition of the NCI/ADR-RES human […] tumor cell line is measured as a screen for anti-cancer activity. Cells are grown in 96 well plates and exposed to the test compound for 48 hours. Compounds are tested at a single concentration, which is 10^-5 M for most compounds. The reported endpoint is percent growth (GI% or GIPRCNT), where numbers from 0 - 100% represent growth inhibition, and numbers from -100% - 0 represent cell death. For example, a value of 40 represents 60% growth inhibition. A value of 0 means no net growth occurred over the course of the experiment. A value of -40 indicates 40% of cells at the beginning of the experiment died by the end of the experiment. A value of -100 means all cells are dead at the end of the experiment.
# NCI-60 Human Tumor Cell Lines Screen was performed using the standard one-dose NCI protocol, which is described in more detail at https://dtp.cancer.gov/discovery_development/nci-60/default.htm.
# Compounds with GIPRCNT values below 10 were considered active. Activity score was based on GIPRCNT using the following formula: […]
# Score is 0 for GIPRCNT values of 100 or above, 50 for GIPRCNT values of 0, and 100 for GIPRCNT values of -100.
row,Structure (SMILES),growth [%]
1,"Cc1c2oc3c(C)ccc(C(=O)N[C@@H]4C(=O)N[C@H](C(C)C)C(=O)N5CCC[C@H]5C(=O)N(C)CC(=O)N(C)[C@@H](C(C)C)C(=O)O[C@H]4C)c3nc-2c(C(=O)N[C@@H]2C(=O)N[C@H](C(C)C)C(=O)N3CCC[C@H]3C(=O)N(C)CC(=O)N(C)[C@@H](C(C)C)C(=O)O[C@H]2C)c(N)c1=O (I: [aThr][dV]P[Sar][NMeV] / II: [aThr][dV]P[Sar][NMeV]; ester I:1-I:C, II:1-II:C; linker I:N-II:N via Actinocin(9to1))",96.7

# Same assay, conditions: 10 µM
row,Structure (SMILES),growth
1,BrC/C=C/C[P+](c1ccccc1)(c1ccccc1)c1ccccc1,96.7%
2,O=c1[nH]cc(F)c(=O)[nH]1,67.2% and 63.5%
3,Cc1cnc(/C=N\NC(N)=S)c2cccc(N)c12,10.9%
4,CCCCCCCCCCCCCCCCCN,115%
5,Cc1cc(NCCCN(C)C)c2ccc3c(ccc4c(NCCCN(C)C)cc(C)nc43)c2n1,-10.4% (active)
6,S=c1[nH]nc(Cc2ccccc2)c(=S)[nH]1,100%
7,CN1CCN(c2ccc3nc(-c4ccc5nc(-c6ccc(O)cc6)[nH]c5c4)[nH]c3c2)CC1,130%
8,O=C(/C(=C/c1ccccc1)CBr)c1ccccc1,81.4%
9,"Cc1c2oc3c(C)ccc(C(=O)N[C@@H]4C(=O)N[C@H](C(C)C)C(=O)N5CCC[C@H]5C(=O)N(C)CC(=O)N(C)[C@@H](C(C)C)C(=O)O[C@H]4C)c3nc-2c(C(=O)N[C@@H]2C(=O)N[C@H](C(C)C)C(=O)N3CCC[C@H]3C(=O)N(C)CC(=O)N(C)[C@@H](C(C)C)C(=O)O[C@H]2C)c(N)c1=O (I: [aThr][dV]P[Sar][NMeV] / II: [aThr][dV]P[Sar][NMeV]; ester I:1-I:C, II:1-II:C; linker I:N-II:N via Actinocin(9to1))",-39.5% (active)
10,CSc1ccc2c(c1)C(N1CCN(C)CC1)Cc1ccccc1S2 (configuration not stated),49.2%
11,COc1cc(C(C)(C)C)cc(OC)c1C(O)(c1c(OC)cc(C(C)(C)C)cc1OC)c1c(OC)cc(C(C)(C)C)cc1OC,-56.8% (active)
12,Nc1ccc2cc(Br)c3ccccc3c2c1,67.2%
13,CN(C)CCC(=O)c1c[nH]c2ccccc12,110%
14,N#C/C(=C1C=C/C(=N\O)C(Cl)=C\1)c1ccccc1,34%

# Same assay, conditions: 25 µM
row,Structure (SMILES),growth [%]
1,O=c1[nH]cc(F)c(=O)[nH]1,47.6

# Same assay, conditions: 50 µM
row,Structure (SMILES),growth [%]
1,O=c1[nH]cc(F)c(=O)[nH]1,56.5
